High-throughput results deposited in PubChem by National Center for Advancing Translational Sciences (NCATS).
Most compounds without a hit are left out; they make up all but 2.3% or so of the library.
pAkt inh: blocks phosphorylation of Akt; Neuro2A IGF-stimulated pAkt S473 HTRF, 20 min; active compounds read low; activity change, % for hits at 50 µM; 360,000 tested, 0.32% active; AID 651550; in the data active = activity change below about -80%; inconclusive = mostly about -51% to -80%; also: % is scaled to controls: 0 for no effect and ±100 for the full control effect
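Neuro2A cells in DMEM with 0.5% FBS, overnight at 37 deg C, given compound at single 50 µM final, then IGF (6 nM final) for 20 min at 37 deg C. Lysed; phospho-Akt Ser473 by HTRF after 24 h, 665/615 ratio.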
aSyn yeast inh: inhibitors of alpha-synuclein toxicity in yeast | Yeast expressing alpha-synuclein, growth rescue, BacTiter-Glo, 24 h | Potency, µM (titrated, usually from 46.1 µM), for the others: at the top dose growth rescue (activation), usual class: activators | 370,000 tested, 0.14% active; also: potency is read from the fitted curve at half-maximal effect; % of control where 0% means no effect; nearly all actives have a fitted effect of over 65% in size
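Screening used galactose-induced yeast with toxic alpha-synuclein levels, exposed to compound for 24 hr at 30 deg C. Cell growth, read with BacTiter-Glo luminescence, gave the measured signal.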
TDP-43 yeast inh: TDP-43 toxicity inhibition in yeast; TDP-43 expressing yeast growth rescue, BacTiter-Glo, 24 h; Potency, µM (titrated, usually from 46.1 µM), without a hit: top-dose growth rescue (activation), most hits filed as activators; 410,000 tested, 1.8% active; AID 652104; also: potency is read from the fitted curve at half-maximal effect; % of control where 0% means no effect; nearly all actives have a fitted effect of over 50% in size
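In this qHTS, compounds that restore growth of yeast expressing TDP-43 appear as activators. Cells (OD600=0.02, galactose medium, raffinose-pregrown) are incubated with compound 24 hr at 30 deg C and growth is quantified by BacTiter-Glo.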
FUS yeast rescue: FUS proteinopathy suppression in yeast; S. cerevisiae FUS-expressing, growth rescue, OD600, 24 h; Potency, µM (top dose mostly 76.6 µM), hits mostly activators; 390,000 tested, 0.24% active;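 also: potency is read from the fitted curve at half-maximal effect; plate controls were DMSO vehicle for no effect and reference control for full effect; nearly all actives have a fitted effect of over 55% in size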
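Yeast FUS proteinopathy model; galactose-induced FUS (2%), starting OD 0.005. Cpds in dilution series, 24hr, 30C, 99% humidity. Abs 600 nm growth. Pos ctrl CP55940 (top 92uM final); neg ctrl DMSO.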
Abeta yeast res: restores growth of yeast expressing A-beta42 peptide. yeast expressing A-beta42, growth rescue, OD600, 48 h; response scale: 0% DMSO, 100% iron-clioquinol control. Potency, µM (doses to about 46.1 µM), most hits filed as activators. 410,000 tested, 0.063% active; also: potency is read from the fitted curve at half-maximal effect; nearly all actives have a fitted effect of over 55% in size
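Yeast growth medium received pinned compounds, then yeast cells expressing toxic A-beta were added; plates incubated at 30 C for 48 hr. Growth read as absorbance at 600 nm, normalized to DMSO and equimolar FeCl3 plus clioquinol controls.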
Starred values were filed as active, the others as inactive; i = inactive; ? = inconclusive; · = not tested or not shown; [ ] = dose if it differs, or a comment. Unless noted, calls follow the shape of the dose curve; as a rule, active = well fitted curve in the direction sought with a large enough effect; inconclusive = small, poorly fitted or top-dose-only effect, or another doubt; inactive = no such curve, though single readings can be large; an effect the other way counts as inactive or inconclusive.

SMILES | pAkt inh | aSyn yeast inh | TDP-43 yeast inh | FUS yeast rescue | Abeta yeast res
Cc1ccccc1C(=O)Nc1cccc(NC(=S)NC(=O)c2cccs2)c1 | i | -2.5% | 11.7% | i | i
CN(C)c1ccc(NC(=O)Cn2cc(S(=O)(=O)Cc3ccccc3Cl)c3ccccc32)cc1 | · | · | 10.9% | i | i
CCOC(=O)c1cc(-c2ccc(OC)cc2)n(CCC(=O)NCCc2ccccc2)c1C | · | · | 31.6µM* | ? | i
COc1ccc(CCNC(=O)c2ccc3c(Cl)c4c(nc3c2)CCCC4)cc1OC | · | · | 0.0% | i | i
O=C(COC(=O)c1n[nH]c(=O)c2ccccc12)Nc1cccc(S(=O)(=O)N2CCOCC2)c1 | i | -3.4% | -13.3% | 39.8µM* | i
CC[C@@H](C)[C@H](NC(=O)OC(C)(C)C)c1nnc(S(=O)(=O)Cc2cc(C)ccc2C)o1 | -127.2%* | -56.4% | ? | i | i
O=S(=O)(c1ccc2ccccc2c1)N1CCN(c2ccc(O)cc2)CC1 | i | ? | 11.2µM* | i | i
Cc1ccc(-n2nnnc2C(Cl)c2nnnn2-c2ccc(C)cc2)cc1 | i | -46.6% | 3.55µM* | i | i
CCOc1ccccc1NC(=S)NC(=O)C1CCCCC1 | i | -25.8% | 20.2% | i | 7.08µM*
Cc1ccc(C(=O)Nc2ccccc2)cc1S(=O)(=O)Nc1ccc(Br)cc1 | · | · | 12.6µM* | i | i
Cc1ccc(S(=O)(=O)N2CCc3cc(C(=O)Nc4c(C)cccc4C(C)C)ccc32)cc1 | · | · | 4.0% | i | i
COc1cccc(-c2nnc(SCC(=O)N3CCCc4ccccc43)o2)c1 | i | 10.3% | ? | i | i
O=c1c2cnn(-c3ccc(Cl)cc3)c2ncn1Cc1cccc(C(F)(F)F)c1 | · | · | 20.2% | i | i
CCCNC(=O)CSc1nc2nc(C)c(Cc3ccccc3Cl)c(C)n2n1 | · | · | 21.4% | i | i
CCC1CN(C(=O)N2CCC(C(=O)NCc3ccc(N(C)C)cc3)CC2)c2ccccc2O1 (centres undefined) | · | · | -20.3% | i | i
CNC(=O)c1ccc(-c2sc3nc(N4CCOCC4)c4c(c3c2N)CCCC4)o1 | i | -7.5% | 22.4µM* | 7.08µM* | i
COc1ccccc1NC(=O)c1nc(S(=O)(=O)Cc2ccccc2)ncc1Cl | i | 3.7% | -9.4% | i | i
CC1(Cc2ccccc2Cl)C(=O)Nc2c(Cl)cccc21 (centres undefined) | i | 3.55µM* | ? | i | i
COc1cc(/C=N/N2CCOCC2)ccc1OCc1ccccc1 | i | -8.0% | -13.3%[9.22 µM] | i | i
COc1ccc2c(c1)c(=O)oc1cc(OCC(=O)NC3CC3)ccc12 | i | -1.2% | 8.0% | i | i
CSc1ccc(CNCc2c(C(=O)O)c(C)n(Cc3ccc(F)cc3Cl)c2C)cc1 | · | · | -6.0% | i | i
O=C(NC1CC2CCCC(C1)N2S(=O)(=O)c1ccccc1)c1ccco1 (centres undefined) | i | 3.0% | 0.0% | i | i
O=C(c1cccs1)N1CCCc2cc(NS(=O)(=O)c3ccc(F)cc3F)ccc21 | · | · | 0.0%[9.22 µM] | i | i
Nc1cc(=O)nc(SCC(=O)Nc2ccc(F)cc2)n1-c1cccc(Cl)c1 | · | · | -8.1% | i | i
Cc1ccc(-c2cc(C(=O)N3CCN(c4ccc(O)cc4)CC3)c3ccccc3n2)cc1 | i | 5.9% | 15.8µM* | ? | i
Cc1c(C(=O)N2CCC(C)CC2)c(S(=O)(=O)Nc2cccc(C#N)c2)c(C)n1C | · | · | 0.0% | i | i
O=[N+]([O-])c1ccc(O/N=[N+](\[O-])N2CCCCC2)c([N+](=O)[O-])c1 | · | -80.8% | · | · | ·
Cc1oc2c(c1C(=O)c1ccccc1)C(=O)C(=O)c1ccccc1-2 | ? | 21.3% | 15.8µM* | i | i
C#CCOCCOCCOCCNc1nc(N2CCN(C(=O)CCCCCCCCCCNC(=O)Cn3cc(C[C@@H](C)O)nn3)CC2)nc(N2CCN(C(=O)CCCCCCCCCCNC(=O)[C@@H](CCSC)n3cc(CCO)nn3)CC2)n1 | i | -0.9% | 8.2% | 3.98µM* | i
O=C(N/N=C/C(Br)=C/c1ccccc1)C1CC1 | i | 10.3% | 22.4µM* | i | i
